Experimental data published in the supplement of paper PMC6555819.

Legend:
Test in all cases: PBM binding z-score (relative to random genomic background probes); higher = stronger binding; sequences stand for … in GC…GCGATTGACAGCGTAGAATGAAGG
[1] = tested on: FXR:RXRa (NR concentration 270 nM, RXRa partner concentration 90 nM)
Method in brief: (§1)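 Custom Agilent 4×180K protein-binding microarrays carried double-stranded probes, each with a 34-nt variable region. These regions held direct-repeat seeds, single-nucleotide variants, half-site ablations and random human genomic background sequences. Ligand-free nuclear receptor dimers were incubated on the arrays for 1 h, antibodies against each partner (one per run) detected binding, and scanned fluorescence was regression-normalized. Binding z-scores take the random background probes as reference.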

[2] = tested on: LXRa:RXRa (NR concentration 270 nM, RXRa partner concentration 90 nM)
Method in brief: as §1

[3] = tested on: LXRa homodimer (NR concentration 270 nM)
Method in brief: as §1

[4] = tested on: LXRb:RXRa (NR concentration 270 nM, RXRa partner concentration 90 nM)
Method in brief: as §1

[5] = tested on: LXRb homodimer (NR concentration 270 nM)
Method in brief: as §1

[6] = tested on: PPARa:RXRa (NR concentration 270 nM, RXRa partner concentration 90 nM)
Method in brief: as §1

[7] = tested on: PPARg:RXRa (NR concentration 180 nM, RXRa partner concentration 90 nM)
Method in brief: as §1

[8] = tested on: PPARg:RXRa 270nM:90nM, anti-RXR (NR concentration 270 nM, RXRa partner concentration 90 nM)
Method in brief: as §1

[9] = tested on: PPARg:RXRa 30nM:10nM, anti-RXR (NR concentration 30 nM, RXRa partner concentration 10 nM)
Method in brief: as §1

[10] = tested on: PPARg:RXRa 90nM:30nM, anti-RXR (NR concentration 90 nM, RXRa partner concentration 30 nM)
Method in brief: as §1

Sequence | PBM binding z-score [1] | PBM binding z-score [2] | PBM binding z-score [3] | PBM binding z-score [4] | PBM binding z-score [5] | PBM binding z-score [6] | PBM binding z-score [7] | PBM binding z-score [8] | PBM binding z-score [9] | PBM binding z-score [10]
GTACCAAGGTGAATAGGTCGTTGACGAGTAGGCG | 1.08 | 0.711 | -0.12 | 0.495 | -0.439 | 2.45 | 1.58 | 1.84 | 0.445 | 1.35
CAAACTCGGTCACGAAAGGTCAAAGTCGAATGAC | 6.39 | 7.32 | 7.74 | 6.5 | 2.6 | 5.95 | 6.08 | 5.84 | 2.68 | 5.51
CGAACGAGGTCAAGGACAGTGAATCTCCGCACGC | 7.55 | 5.54 | 0.753 | 4.4 | 0.542 | 5.95 | 7.29 | 6.61 | 3.39 | 5.65
ATATGTAGGTTAGCTGGGGTCATTAAGACTAGGC | 4.6 | 5.39 | 2.55 | 4.58 | 1.38 | 5.13 | 5.69 | 4.89 | 2.49 | 4.2
ATCGAAAGGTCGAGGTGAGTATTGAGAAAGGGAA | 4.14 | 3.39 | -0.0656 | 2.81 | 0.293 | 4.74 | 3.29 | 3.53 | 1.37 | 2.19
CCTCGGAGGACAACAGGGGGTCAGAGCTGCCAGA | 1.81 | 2.48 | 0.582 | 3.99 | 2.09 | 3.22 | 1.09 | 1.92 | -0.264 | 1.13
ACTATTAGTTGTCTTAGGGCAACCGATACGACGC | 0.119 | 0.0228 | 0.27 | 0.0317 | 0.936 | -0.245 | 0.651 | 0.232 | 0.276 | 0.044
CCAGACAGGTGCAAGGTAACTCAGTCTGGTACGC | -0.53 | -0.47 | -0.166 | -0.568 | -0.694 | -0.13 | 0.366 | 0.416 | -0.287 | 0.128
AGAATGAGGTTACCAATGATCAGGGAAACGCTTG | 1.77 | 3.21 | -0.495 | 1.67 | -0.399 | 3.33 | 2.55 | 2.4 | 1.21 | 1.7
GCTGCTAGGTCAGGTTGGTGAGCTAACGGGTACG | 1.04 | 0.598 | -0.365 | 0.053 | -0.485 | 1.22 | 0.336 | 0.876 | -0.603 | 0.225
ATCCCTAGGTAAGACTCAGTTCAGTGAAGAACGC | 0.273 | 0.364 | 0.479 | 0.29 | 0.516 | -0.0282 | 0.0747 | -0.195 | -0.259 | -0.0563
CGTCCAAGGTCATAGGAGGTCAGTGGAGACAGAT | 7.92 | 7.55 | 5.5 | 6.44 | 1.44 | 5.76 | 5.84 | 5.73 | 2.93 | 4.69
CCTTACGGGTCACGAGATTATAGCACGACGAGCG | 6.02 | 4.05 | 0.0796 | 3.37 | 0.00532 | 5.42 | 6.21 | 5.93 | 2.99 | 4.95
GCTATTAGTTGAAAGGTCAACCGAATGATTCTCG | 5.42 | 6.07 | 4.71 | 5.26 | 1.55 | 5.77 | 7.71 | 6.96 | 6.56 | 7.52
TCTAGTTGGTCACGGAGGTCACGCACGACGGGTA | 3.96 | 4.14 | 2.94 | 3.75 | 0.74 | 4.54 | 4.03 | 4.7 | 3.7 | 4.38
GCGACTGGGGCATCAGAAGGTTACCATAACTTAA | -0.0561 | 0.0873 | -0.311 | 1.22 | -0.607 | 1.65 | 1.43 | 1.22 | -0.0101 | 0.461
TGATATAGGTAAAAGGTGAAAGTCGGTGTGGTAA | 1.72 | 1.59 | 0.194 | 1.96 | 0.256 | 5.88 | 9.54 | 8.88 | 8.67 | 9.7
CGAACGAGCGCATGAGTTGATAGCAAATGCCGAT | -0.525 | -0.575 | -0.486 | -0.865 | -1.12 | -1.7 | 0.405 | -0.647 | -0.312 | -0.44
ATCGAAAGTTCGACGAGGTGAGTATACACCGTTT | 0.939 | 0.833 | -0.161 | 0.494 | 0.233 | 1.18 | 0.693 | 0.561 | 0.0902 | 0.117
GCATATAGGTAATACAAGGTGAAAGACCGATTGT | 1.32 | 2.31 | 0.0608 | 0.571 | -0.236 | 1.46 | 1.65 | 1.57 | 0.368 | 0.978
TGTCAAAGTTCAAAGGTAACGTCAGTATCCACAC | 7.51 | 6.72 | 4.98 | 4.84 | 1.79 | 5.79 | 8.85 | 7.88 | 5.71 | 7.79
CCGACTGGGGCAAAGTTTACCATACTCAGTACGA | -0.248 | 0.0946 | -0.139 | 0.553 | -0.586 | 3.67 | 8.3 | 7.72 | 6.38 | 8.55
GCGACTGGGGCATCAACAGGTTACCATAACTTAA | -0.21 | 0.22 | -0.147 | 1.42 | -0.367 | 1.48 | 1.15 | 0.92 | -0.0267 | 0.231
TCTTGTAGATCAAGTAGGTTAAGAAAGCCTGAGT | 0.567 | 0.521 | 0.138 | 0.441 | -0.306 | 1.17 | -0.25 | 1.46 | 2.57 | 2.04
ATCTCTAGGCAAAGATAGTTCAGTGAATGCAAAT | -0.415 | 0.271 | 0.124 | -0.207 | 0.263 | -0.233 | 0.154 | -0.151 | -0.0446 | -0.153
